40 compounds from PubChem BioAssay can be followed below.

The source made the active and inactive calls. No rule for the calls is given here. Where a SMILES comes first, the peptide text is derived from it. [ ]: non-standard residue; d: D form. The star is where a group is joined. ξ: configuration not given here. Cbz = O=C(OCc1ccccc1)*; ξK = NCCCCC(N)C(=O)O

One may read the inhibition as the percentage by which the read-out fell short of the control.

Sequence of Pantothenate synthetase (Mycobacterium tuberculosis (strain ATCC 25618 / H37Rv)) (P9WIL5 whole entry, looked up): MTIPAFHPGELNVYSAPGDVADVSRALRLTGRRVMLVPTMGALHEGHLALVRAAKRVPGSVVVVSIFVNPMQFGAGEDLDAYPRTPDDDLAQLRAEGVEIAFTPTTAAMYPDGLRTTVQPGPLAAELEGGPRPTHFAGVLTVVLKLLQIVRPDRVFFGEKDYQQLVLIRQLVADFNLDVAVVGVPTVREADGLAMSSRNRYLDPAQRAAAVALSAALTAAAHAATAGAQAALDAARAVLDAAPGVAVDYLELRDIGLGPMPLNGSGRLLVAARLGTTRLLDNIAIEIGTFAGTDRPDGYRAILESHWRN

This experiment addresses Pantothenate synthetase (Mycobacterium tuberculosis (strain ATCC 25618 / H37Rv)) (UniProt P9WIL5). Put plainly: Coupled enzyme confirmation of inhibitors against recombinant Mtb PanC (AID 375).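 Also: 0% = full reaction with vehicle and 100% = no enzyme background.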 The note with it: coupled enzyme assay; at 10 µM, active compounds read high.
For the compound `CCCCN(C)C(=O)CS(=O)(=O)Cc1nc(-c2cccc(OC)c2)oc1C`, the inhibition was 0% (inactive).

Take `CCOC(=O)c1sc(NC(=O)CSc2nnc(-c3ccco3)n2CC)c(C(=O)OCC)c1C`: the inhibition was 0% (inactive). To `O=c1c2c(nc3nc(COc4ccccc4)[nH]n13)CCC2` belongs 0% (inactive); to `O=C(Cn1c(=O)[nH]c2ccsc2c1=O)N1CCN(c2ccc(F)cc2)CC1`, 0% (inactive); to `CCOC(=O)c1ccccc1NC(=O)CSc1nc2c(c(=O)n(C)c(=O)n2C)n1C`, 0% (inactive).

On to `CNC(=O)CSc1nnc(-c2cc(C)cc(C)c2)o1`, for which the inhibition is 7% (inactive). The result for `COCCn1c(=O)[nH]c2cc(C(=O)NCCCN3CCN(c4ccc(F)cc4)CC3)ccc2c1=O` reads 0% (inactive). On to `O=C(NCc1ccco1)c1csc(Nc2ccccc2Cl)n1`, for which the inhibition was 0% (inactive).

With `COc1cccc(OCC(=O)Nc2ccccc2C(N)=O)c1`, the inhibition was 4% (inactive). To `Clc1ccc(SCCCCn2ccnc2)cc1` belongs 8% (inactive); to `CCOC(=O)CCC(=O)c1c(C)oc2ccc(OC)cc12`, 4% (inactive); to `Cc1cccc(NC(=O)c2cc(NC(=O)c3ccco3)ccc2Cl)n1`, 0% (inactive). Turning to `N#Cc1cn(CC(=O)N2CCCC2)c2ccccc12`, the inhibition is 0% (inactive). Turning to `N#Cc1nc(-c2ccccc2Cl)oc1N1CCOCC1`, the inhibition was 0% (inactive). Consider `Cc1cccc(NC(=O)Nc2cccc(C#N)c2)n1`, for which the inhibition is 1% (inactive). The result for `CCN(CC)C(=O)c1ccc(NS(=O)(=O)c2ccccc2)cc1` reads 0% (inactive); that for `CCOc1cc(C(=O)NCC2CCCO2)cc(OCC)c1OCC` (stereo not given), 3% (inactive). As for `COc1cc(C(=O)Nc2cccc(-c3nncn3C)c2)cc(OC)c1OC`, the inhibition was 0% (inactive). For the compound `COC(=O)C(CCCCNC(=O)OCc1ccccc1)NC(=O)CN` (stereo not given) (H-Gly-[ξK](Cbz)-OMe), the inhibition is 0% (inactive). The result for `COc1cc(C2C(C#N)=C(N)OC3=C2C(=O)CCC3)ccc1OC(=O)N1CCOCC1` (stereo not given) reads 0% (inactive). With `COc1ccc(-c2noc(CSc3nc4ccccc4c(=O)n3-c3ccccc3)n2)cc1OC`, the inhibition was 1% (inactive). On to `CCc1nnc(NC(=O)CCC(=O)Nc2ccccc2)s1`, for which the inhibition was 4% (inactive).

Take `CCCCN(CC)S(=O)(=O)N1CCC(C(=O)NCc2ccc(F)cc2)CC1`: the inhibition was 6% (inactive). Regarding `CCOC(=O)c1ccc(NC(=O)N2CCN(Cc3cccc(F)c3)CC2)cc1`, the inhibition was 0% (inactive). As to `N#C/C(=C(/O)COC(=O)CCC1CCCCC1)c1nc2ccccc2[nH]1`, the inhibition was 6% (inactive). The result for `CCOC(=O)C1C2C=CC3(CN(Cc4ccco4)C(=O)C13)O2` (stereo not given) reads 0% (inactive); that for `COc1ccccc1C1C(C(C)=O)=C(O)C(=O)N1CCc1ccccc1` (stereo not given), 8% (inactive); that for `O=C(CSCc1cccc(F)c1)N1CCN(c2ccccc2)CC1`, 4% (inactive). The result for `CC(=O)NCc1cccc(CNC(C)=O)n1` reads 11% (inactive); that for `COc1ccc(CN(C(=O)CN2C(=O)COc3ccccc32)C2CCCC2)c(OC)c1`, 0% (inactive). The result for `Brc1cccc(-c2cnc3n2CCCCC3)c1` reads 4% (inactive); that for `CCN1CCCC1CN=Cc1c(O)n(-c2ccccc2)c(=O)c2ccccc12` (stereo not given), 0% (inactive). As for `CC(C)(C)c1cc(NC(=O)c2cc(F)c(F)c(F)c2F)no1`, the inhibition is 0% (inactive). To `CC(=O)c1cccc(N(CC(=O)N2CCCC2)S(C)(=O)=O)c1` belongs 0% (inactive); to `CC(=O)O[C@H]1CSC[C@H]1NC(=O)c1ccccc1`, 0% (inactive). The result for `CCOC(=O)c1ccc(NC(=O)CSC2=NC(=O)C(CC)C(=O)N2)cc1` (stereo not given) reads 3% (inactive). Consider `CNC(=O)CSc1nnc(-c2cc3c(C)nn(-c4ccccc4)c3s2)n1C`, for which the inhibition was 2% (inactive).

On to `COCCn1nnnc1C(c1cc2cc(OC)ccc2[nH]c1=O)N1CCC(Cc2ccccc2)CC1` (stereo not given), for which the inhibition is 3% (inactive). In the case of `CCOC(=O)Cc1nnc(NC(=O)c2ncn[nH]2)s1`, the inhibition is 0% (inactive). To `O=C(c1nn2cccnc2c1Cl)N1CCN(c2ccccc2)CC1` belongs 6% (inactive).
